Measurements: PubChem BioAssay (Tox21)
Inconclusive results are not listed. Active and inactive are the calls of the source. Unless noted, calls come from the whole dose curve; as a rule, active = well fitted curve in the direction sought with a large enough effect in the repeat runs; inconclusive = weak or mixed curves; inactive = no such curve, though single readings can be large; an effect the other way counts as inactive or inconclusive.

Tests used:
[1] = qHTS assay to identify small molecule antagonists of the estrogen related receptor (ERR) signaling pathway - cell viability counter screen (AID 1224818); note: potency is the fitted concentration of half-maximal effect
Procedure, shortened: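 ERR cells, 2,000 per well, compound added after 6 h and incubated 17.5 h at 37 C. Viability read by CellTiter-Fluor fluorescence after a further 30 min at 37 C.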

[2] = qHTS assay to identify small molecule agonists of the estrogen related receptor (ERR) signaling pathway (AID 1224820)
Procedure, shortened: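 Quantitative HTS of the LOPAC library used NTP ERR reporter cells treated 18 h at 37 C. Signal is luminescence after One-Glo addition and a 30 min room-temperature incubation.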

[3] = system: estrogen-related receptor alpha (ERRalpha) with PGC-1alpha coactivator, human; experiment: qHTS assay to identify small molecule antagonists of the estrogen related receptor signaling pathway with the pleiotropic PPARgamma coactivator (PGC) (AID 1224821; calls by dose curve; note: nearly all actives have a fitted effect of over 50% in size; note: potency is the fitted concentration of half-maximal effect)
Procedure, shortened: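 Quantitative HTS for antagonism: PGC/ERR cells received compounds after 6 h attachment and were incubated 18 h at 37 C, with luminescence (One-Glo) as the endpoint.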

[4] = qHTS assay to identify small molecule antagonists of the estrogen related receptor signaling pathway with the pleiotropic PPARgamma coactivator (PGC) cell viability counter screen (AID 1224822; note: potency is the fitted concentration of half-maximal effect)
Procedure, shortened: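 PGC/ERR cells rested 6 h, then compound-treated 17.5 h at 37 C. CellTiter-Fluor added for 30 min at 37 C, viability measured by fluorescence intensity.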

[5] = qHTS assay to identify small molecule agonists of the estrogen related receptor signaling pathway with the pleiotropic PPARgamma coactivator (PGC) (AID 1224823)
Procedure, shortened: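 Cell-based luciferase assay in the NTP-supplied PGC/ERR line, 2,000 cells/well; 18 h compound exposure at 37 C, luminescence after One-Glo.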

[6] = qHTS assay to identify small molecule antagonists of the estrogen related receptor (ERR) signaling pathway from Tox21 library - cell viability counter screen (AID 1224834); note: nearly all actives have a fitted effect of over 30% in size
Procedure, shortened: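 ERR reporter cells, 2,000 per well, rested 6 h, then exposed to compound in DMSO for 17.5 hours at 37 C. Viability read as fluorescence after 30 min with CellTiter-Fluor.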

[7] = target: Luciferin 4-monooxygenase (Photinus pyralis) (UniProt P08659); experiment: qHTS assay to identify small molecule inhibitors of firefly luciferase (AID 1224835); note: series mostly up to about 120 µM; nearly all actives have a fitted effect of over 25% in size
Luciferin 4-monooxygenase (Photinus pyralis), sequence (P08659 whole entry, looked up): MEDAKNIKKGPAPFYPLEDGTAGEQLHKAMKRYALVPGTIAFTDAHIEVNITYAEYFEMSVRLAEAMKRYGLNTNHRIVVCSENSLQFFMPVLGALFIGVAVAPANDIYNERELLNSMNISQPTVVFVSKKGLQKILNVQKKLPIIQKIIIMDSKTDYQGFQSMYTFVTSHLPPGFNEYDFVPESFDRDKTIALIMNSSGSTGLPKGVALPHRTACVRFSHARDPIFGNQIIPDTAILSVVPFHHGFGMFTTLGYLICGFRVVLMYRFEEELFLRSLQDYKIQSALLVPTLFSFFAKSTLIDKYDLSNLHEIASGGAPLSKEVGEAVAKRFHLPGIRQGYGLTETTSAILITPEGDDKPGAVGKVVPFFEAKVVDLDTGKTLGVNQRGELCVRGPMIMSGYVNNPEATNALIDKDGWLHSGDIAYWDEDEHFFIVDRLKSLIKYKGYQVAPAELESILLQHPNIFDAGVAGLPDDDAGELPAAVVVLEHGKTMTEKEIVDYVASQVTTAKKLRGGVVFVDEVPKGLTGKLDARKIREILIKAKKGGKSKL
Procedure, shortened: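 Biochemical qHTS: compounds run as interplate titrations against purified firefly enzyme, with D-luciferin and ATP each at its KM concentration. Light output recorded by CCD imaging.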

[8] = qHTS assay to identify small molecule agonists of the constitutive androstane receptor (CAR) signaling pathway - cell viability counter screen (AID 1224836); note: series mostly up to about 92 µM; nearly all actives have a fitted effect of over 45% in size
Procedure, shortened: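 Using CellTiter-Fluor, viability of HepG2 cells harbouring hCAR and CYP2B6-2.2kb was measured following 23 h incubation with a 15-concentration compound series plus PK11195 (0.75 uM final).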

[9] = qHTS assay to identify small molecule antagonists of the constitutive androstane receptor (CAR) signaling pathway - cell viability counter screen (AID 1224837); note: series mostly up to about 92 µM; nearly all actives have a fitted effect of over 45% in size
Procedure, shortened: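 HepG2 cells stably carrying hCAR and CYP2B6-2.2kb reporter, stimulated with 50 nM CITCO and compounds at 15 concentrations for 23 h at 37 C. Viability measured by CellTiter-Fluor fluorescence.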

[10] = target: Nuclear receptor subfamily 1 group I member 3 (Homo sapiens) (UniProt Q14994); experiment: qHTS assay to identify small molecule antagonists of the constitutive androstane receptor (CAR) signaling pathway (AID 1224838); note: nearly all actives have a fitted effect of over 40% in size
Nuclear receptor subfamily 1 group I member 3 (Homo sapiens), sequence (Q14994 whole entry, looked up): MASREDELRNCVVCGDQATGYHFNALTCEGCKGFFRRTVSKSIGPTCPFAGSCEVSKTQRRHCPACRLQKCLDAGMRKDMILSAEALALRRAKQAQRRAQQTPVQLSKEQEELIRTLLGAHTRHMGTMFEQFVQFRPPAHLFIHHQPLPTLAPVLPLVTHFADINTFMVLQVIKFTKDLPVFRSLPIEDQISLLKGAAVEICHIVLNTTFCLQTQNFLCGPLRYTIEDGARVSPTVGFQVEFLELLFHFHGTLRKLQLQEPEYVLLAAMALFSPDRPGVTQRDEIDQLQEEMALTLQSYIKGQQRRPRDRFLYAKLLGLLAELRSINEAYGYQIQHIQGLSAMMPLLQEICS
Procedure, shortened: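 HepG2 cells stably carrying hCAR and a CYP2B6-2.2kb luciferase reporter, seeded 4 hrs before compound (15 concentrations). Stimulated with 50 nM CITCO for 24 hr at 37 C. ONE-Glo luminescence read after 30 min at room temperature.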

[11] = target: Nuclear receptor subfamily 1 group I member 3 (Homo sapiens) (UniProt Q14994); experiment: qHTS assay to identify small molecule agonists of the constitutive androstane receptor (CAR) signaling pathway (AID 1224839); note: series mostly up to about 92 µM; nearly all actives have a fitted effect of over 15% in size
Procedure, shortened: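 Double-stable HepG2 cells (hCAR, CYP2B6-2.2kb) seeded 4 h before compound addition. Exposure 24 h with 0.75 uM PK11195 final. Luciferase detected by ONE-Glo.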

[12] = qHTS assay to identify small molecule antagonists of the estrogen related receptor signaling pathway with the pleiotropic PPARgamma coactivator (PGC) from Tox21 10K library - cell viability counter screen (AID 1224840; active = well fitted cell-killing curve with a large enough effect in the repeat runs, not every such curve was filed as active; note: nearly all actives have a fitted effect of over 40% in size)
Procedure, shortened: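 PGC/ERR cells (2,000/well) plated 6 h, then compound-treated for 17.5 h at 37 C. Viability measured by CellTiter-Fluor fluorescence after 30 min at 37 C, multiplexed with the pathway assay.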

[13] = qHTS assay to identify small molecule antagonists of the estrogen related receptor signaling pathway with the pleiotropic PPARgamma coactivator (PGC) from Tox21 10K library (AID 1224841; call rule not given here; note: series mostly up to about 92 µM; actives are mostly falling curves and most rising ones were filed inactive; nearly all actives have a fitted effect of over 50% in size)
Procedure, shortened: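 PGC/ERR cell line, 2,000 cells/well, pre-incubated 6 hours at 37 C, then exposed to compounds for 18 hours at 37 C; luciferase read with One-Glo luminescence after 30 min at room temperature.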

[14] = qHTS assay to identify small molecule agonists of the estrogen related receptor signaling pathway with the pleiotropic PPARgamma coactivator (PGC) from Tox21 10K library (AID 1224842); note: nearly all actives have a fitted effect of over 15% in size
Procedure, shortened: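 PGC/ERR reporter cell line, 2,000 cells per well, incubated 6 h at 37 C before 23 nL compound in DMSO was added. After 18 h at 37 C, One-Glo luminescence read following 30 min at room temperature.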

[15] = target: Thyrotropin receptor (Homo sapiens) (UniProt P16473); experiment: qHTS assay to identify small molecule agonists of the thyroid stimulating hormone receptor (TSHR) signaling pathway (AID 1224843; calls by dose curve; note: potency is the fitted concentration of half-maximal effect; nearly all actives have a fitted effect of over 45% in size)
Thyrotropin receptor (Homo sapiens), sequence (P16473 whole entry, looked up): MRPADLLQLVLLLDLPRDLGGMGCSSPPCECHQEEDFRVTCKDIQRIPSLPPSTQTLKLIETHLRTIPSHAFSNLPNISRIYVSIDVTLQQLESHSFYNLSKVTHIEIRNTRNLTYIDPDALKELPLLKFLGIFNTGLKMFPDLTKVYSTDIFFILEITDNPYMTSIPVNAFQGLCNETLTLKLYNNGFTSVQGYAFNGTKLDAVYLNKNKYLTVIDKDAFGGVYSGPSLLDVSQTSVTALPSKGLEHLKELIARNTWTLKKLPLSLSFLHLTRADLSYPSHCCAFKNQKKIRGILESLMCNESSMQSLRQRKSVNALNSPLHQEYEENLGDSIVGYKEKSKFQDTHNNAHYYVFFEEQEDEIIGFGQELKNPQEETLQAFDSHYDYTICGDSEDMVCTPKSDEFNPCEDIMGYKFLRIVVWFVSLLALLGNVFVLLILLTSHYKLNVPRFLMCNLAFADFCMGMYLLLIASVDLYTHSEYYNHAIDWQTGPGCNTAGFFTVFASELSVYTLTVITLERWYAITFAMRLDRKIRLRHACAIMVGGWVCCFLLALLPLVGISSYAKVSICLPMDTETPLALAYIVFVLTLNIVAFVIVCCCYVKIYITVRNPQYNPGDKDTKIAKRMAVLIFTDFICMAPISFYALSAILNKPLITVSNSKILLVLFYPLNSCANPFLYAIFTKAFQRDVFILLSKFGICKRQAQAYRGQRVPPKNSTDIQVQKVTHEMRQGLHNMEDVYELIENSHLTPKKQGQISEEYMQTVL
Procedure, shortened: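 Steps: seed 800 TSHR-HEK293 cells per well; add test compound and hold 30 min at ambient temperature; dispense cAMP-d2 then anti-cAMP cryptate; incubate 1 h at ambient; measure fluorescence intensity.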

[16] = qHTS assay to identify small molecule agonists of the hypoxia (HIF-1) signaling pathway - cell viability counter screen (AID 1224844; calls by dose curve; note: nearly all actives have a fitted effect of over 50% in size)
Procedure, shortened: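 HRE-bla ME-180 cells, 2,000/well in 0.5% dialyzed FBS medium, treated 17 h at 37C with compounds. Viability read in the same wells as the bla reporter, by CellTiter-Glo luminescence after 30 min at room temperature.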

[17] = qHTS assay to identify small molecule agonists of H2AX (AID 1224845; active = well fitted activation curve with a large enough effect in the signal ratio in the repeat runs, not every such curve was filed as active; the % refers to the signal ratio)
Procedure, shortened: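 Wild-type CHO-K1 cells, plated overnight, exposed 3hr at 37C to 15 concentrations (0.76% DMSO final). Lysed, then HTRF anti-pH2AX (S139) cryptate and anti-H2AX-d2 antibodies, 24 hr room temperature; 665/620 nm emission read.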

[18] = qHTS assay to identify small molecule agonists of the hypoxia (HIF-1) signaling pathway (AID 1224846; active = well fitted activation curve with a large enough effect in the signal ratio in the repeat runs, not every such curve was filed as active; the % refers to the signal ratio)
Procedure, shortened: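 HRE-bla ME-180 beta-lactamase reporter cells in medium with 0.5% dialyzed FBS, pre-incubated 5 h then exposed to compounds 17 h at 37C, 5% CO2; reporter induction read with CCF4-AM FRET substrate.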

[19] = qHTS assay to identify small molecule agonists of H2AX - cell viability counter screen (AID 1224847; calls by dose curve; note: top concentration of the series differs between compounds; nearly all actives have a fitted effect of over 30% in size)
Procedure, shortened: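 Quantitative HTS viability measurement: CHO-K1 wild-type cells in serum (10% FBS) medium, short 3 hr drug exposure at 37C with 0.76% DMSO, CellTiter-Glo luminescent detection.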

Measured: Potency

CC#CCOC(=O)c1c(C)nc2sc3c(c2c1N)CCC(O)C3 (configuration not stated)
inactive: [1] | [2] | [3] | [4] | [5]

COc1ccccc1N1CCN(CCN(C(=O)c2ccc(F)cc2)c2ccccn2)CC1
inactive: [1] | [2] | [3] | [4] | [5]

COc1cccc(OC)c1OCCNCC1CSc2ccccc2O1 (configuration not stated)
inactive: [1] | [2] | [3] | [4] | [5]

CCc1ccc2c(-c3cccc(Cl)c3)nc(=O)n(CC)c2n1
inactive: [1] | [2] | [3] | [4] | [5]

CC[n+]1c(/C=C/C=C2/N(C)c3ccccc3C2(C)C)sc2ccccc21
inactive: [2] | [5]
active: [1] 9.08 µM | [3] 0.492 µM | [4] 3.9 µM

NC[C@H]1O[C@@H](n2cnc3c(N)ncnc32)[C@H](O)[C@@H]1O
inactive: [1] | [2] | [3] | [4] | [5]

O=C(Nc1ccncc1)c1cc([N+](=O)[O-])ccc1Cl
inactive: [1] | [2] | [3] | [4] | [5]

OCc1ccc(-c2nn(Cc3ccccc3)c3ccccc23)o1
inactive: [1] | [2] | [3] | [4] | [5]

O=C(O)c1ccccc1Nc1ccccc1
inactive: [1] | [2] | [3] | [4] | [5]

CC(/C=C/c1cccc(Oc2ccc(F)cc2)c1)N(O)C(N)=O (configuration not stated)
inactive: [1] | [2] | [3] | [4] | [5]

O=c1[nH]c(=S)[nH]c(-c2ccccc2)c1Cc1c(O)ccc2ccccc12
inactive: [1] | [2] | [3] | [4] | [5]

N#Cc1cc([N+](=O)[O-])c2sc(C(N)=O)[n+]([O-])c2c1
inactive: [1] | [2] | [3] | [4]

c1ccc2occc2c1
inactive: [1] | [2] | [3] | [4] | [5] | [6] | [7] | [8] | [9] | [10] | [11] | [12] | [13] | [14] | [16] | [17] | [18] | [19]
active: [15] 13.7 µM

COCCOc1cc2ncnc(Cl)c2cc1OCCOC
inactive: [1] | [2] | [4] | [5]

O=[N+]([O-])c1ccc(CNc2nc(NCc3cccc(C(F)(F)F)c3)nc3nc[nH]c23)cc1
inactive: [1] | [2] | [4] | [5]

CCN(CC)CCCCCCCCOC(=O)c1cc(OC)c(OC)c(OC)c1
inactive: [1] | [2] | [3] | [5]

COc1ccccc1N1CCN(CCN(C(=O)C2CCCCC2)c2ccccn2)CC1
inactive: [1] | [2] | [4]

c1ccc2c(c1)CC(N1CCN(c3cccc4c3OCCO4)CC1)C2
inactive: [1] | [2] | [3] | [4] | [5]

CCCc1c(-c2ccc(O)cc2)nn(-c2ccc(O)cc2)c1-c1ccc(O)cc1
inactive: [1] | [2] | [4]

c1ccc(C(NCc2cccnc2)(c2ccccc2)c2ccccc2)cc1
active: [3] 24.6 µM
inactive: [1] | [2] | [5]

O=C(CCSCc1ccco1)NNC(=O)N1Cc2ccccc2Oc2ccc(Cl)cc21
inactive: [1] | [2] | [4] | [5]

O=c1ccc2ccc(O)c(O)c2o1
inactive: [1] | [2] | [3] | [4] | [5]

CN(C)C(=O)[C@H](O)[C@H](Cc1ccccc1)NC(=O)c1cc2cc(Cl)ccc2[nH]1
inactive: [1] | [2] | [3] | [4] | [5]

CCCCCCCC/C=C\CCCCCCCC(=O)NCCc1ccc(O)c(O)c1
inactive: [1] | [2] | [3] | [5]

C[C@@H](CN1CCC(Cc2ccccc2)CC1)[C@@H](O)c1ccc(O)cc1
inactive: [1] | [2] | [4] | [5]

O=C(/C=C/c1ccc(O)cc1)c1ccc(O)cc1O
inactive: [1] | [2] | [3] | [4] | [5]

CC(=O)N[C@H](C(=O)O)C(C)(C)SN=O
inactive: [1] | [2] | [3] | [4] | [5]

S=C(S)N1CCCC1
active: [3] 3.22 µM | [4] 0.287 µM
inactive: [1] | [2] | [5]

COc1cc2c(cc1O)CC[C@@H]1[C@@H]2CC[C@]2(C)[C@@H](O)CC[C@@H]12
inactive: [1] | [2] | [3] | [4] | [5]
